# Laboratory results as given in PubChem BioAssay AID1159580 (chemical genetic matrix, 2015).
# Where “and” joins values, the source holds several entries; their conditions need not be identical. Equal values may be shown once. About 2,000 (36%) of roughly 5,500 compounds were called active. Another 18% or so got no clear call; they are omitted. Cut-off read from the data, not from the text of the source: active = normalized growth mostly below about 0.91 (no sharp cut-off); inconclusive = no clear call, values can overlap the other calls; inactive = mostly above about 0.92. The list shows a part of the results.
# Experiment: chemical genetic growth profiling, strain panel (AID 1159580);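 note: tested at 20 µM; growth read once vehicle control cultures reached saturation at 30 °C; 1 = growth at the plate median or of vehicle wells; lower values mean less growth of the strain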
# Conditions: S. cerevisiae deletion strains, growth OD
smiles,measurement,setting,value
COc1ccc2c(c1)CCC1C2CC[C@@]2(C)C1CC[C@@H]2O (some centres not stated),normalized growth,"locus YAL013W, strain DEP1, stronger effect = lower value",0.82 (active)
same,normalized growth,"locus YAL021C, strain ccr4, stronger effect = lower value",0.959 (inactive)
same,normalized growth,"locus YAL026C, strain drs2, stronger effect = lower value",0.682 (active)
same,normalized growth,"locus YAL030W, strain snc1, stronger effect = lower value",0.959 (inactive)
same,normalized growth,"locus YBL061C, strain skt5, stronger effect = lower value",0.889 (active)
same,normalized growth,"locus YBR009C, strain hhf1, stronger effect = lower value",0.76 (active)
same,normalized growth,"locus YBR021W, strain FUR4, stronger effect = lower value",1.04 (inactive)
same,normalized growth,"locus YBR023C, strain chs3, stronger effect = lower value",0.852 (active)
same,normalized growth,"locus YBR171W, strain sec66, stronger effect = lower value",0.94 (inactive)
same,normalized growth,"locus YBR229C, strain ROT2, stronger effect = lower value",0.982 (inactive)
same,normalized growth,"locus YBR231C, strain swc5, stronger effect = lower value",0.978 (inactive)
same,normalized growth,"locus YBR279W, strain paf1, stronger effect = lower value",0.884 (active)
same,normalized growth,"locus YCL011C, strain gbp2, stronger effect = lower value",0.813 (active)
same,normalized growth,"locus YCL016C, strain dcc1, stronger effect = lower value",0.862 (active)
same,normalized growth,"locus YCL029C, strain bik1, stronger effect = lower value",0.884 (active)
same,normalized growth,"locus YCL061C, strain MRC1, stronger effect = lower value",0.854 (active)
same,normalized growth,"locus YCL069W, strain vba3, stronger effect = lower value",0.898 (active)
same,normalized growth,"locus YCR088W, strain abp1, stronger effect = lower value",0.937 (inactive)
same,normalized growth,"locus YDL005C, strain med2, stronger effect = lower value",0.983 (inactive)
same,normalized growth,"locus YDL035C, strain GPR1, stronger effect = lower value",0.728 (active)
same,normalized growth,"locus YDL040C, strain nat1, stronger effect = lower value",0.96 (inactive)
same,normalized growth,"locus YDL074C, strain BRE1, stronger effect = lower value",0.514 (active)
same,normalized growth,"locus YDL101C, strain DUN1, stronger effect = lower value",0.899 (inactive)
same,normalized growth,"locus YDL134C, strain PPH21, stronger effect = lower value",0.799 (active)
same,normalized growth,"locus YDL185W, strain tfp1, stronger effect = lower value",0.961 (inactive)
same,normalized growth,"locus YDL192W, strain arf1, stronger effect = lower value",0.502 (active)
same,normalized growth,"locus YDR001C, strain nth1, stronger effect = lower value",0.965 (inactive)
same,normalized growth,"locus YDR069C, strain doa4, stronger effect = lower value",1.01 (inactive)
same,normalized growth,"locus YDR101C, strain arx1, stronger effect = lower value",0.811 (active)
same,normalized growth,"locus YDR137W, strain rgp1, stronger effect = lower value",0.578 (active)
same,normalized growth,"locus YDR150W, strain NUM1, stronger effect = lower value",0.944 (inactive)
same,normalized growth,"locus YDR159W, strain sac3, stronger effect = lower value",0.746 (active)
same,normalized growth,"locus YDR162C, strain NBP2, stronger effect = lower value",0.405 (active)
same,normalized growth,"locus YDR195W, strain ref2",0.953 (inactive)
same,normalized growth,"locus YDR297W, strain sur2, stronger effect = lower value",0.915 (active)
same,normalized growth,"locus YDR318W, strain mcm21, stronger effect = lower value",0.7 (active)
same,normalized growth,"locus YDR334W, strain swr1, stronger effect = lower value",1 (inactive)
same,normalized growth,"locus YDR335W, strain msn5, stronger effect = lower value",0.872 (active)
same,normalized growth,"locus YDR388W, stronger effect = lower value",0.936 (inactive)
same,normalized growth,"locus YDR392W, strain spt3, stronger effect = lower value",0.239 (active)
same,normalized growth,"locus YDR502C, strain sam2, stronger effect = lower value",0.757 (active)
same,normalized growth,"locus YEL003W, strain gim4, stronger effect = lower value",0.842 (active)
same,normalized growth,"locus YEL037C, strain rad23, stronger effect = lower value",0.966 (inactive)
same,normalized growth,"locus YEL061C, strain CIN8 (second series), stronger effect = lower value",0.893 (active)
same,normalized growth,"locus YEL061C, strain CIN8, stronger effect = lower value",0.825 (active)
same,normalized growth,"locus YER015W, strain faa2, stronger effect = lower value",0.86 (active)
same,normalized growth,"locus YER016W, strain bim1, stronger effect = lower value",0.957 (inactive)
same,normalized growth,"locus YER110C, stronger effect = lower value",0.875 (active)
same,normalized growth,"locus YER111C, strain swi4, stronger effect = lower value",0.939 (inactive)
same,normalized growth,"locus YER155C, strain BEM2 (second series), stronger effect = lower value",0.686 (active)
same,normalized growth,"locus YER155C, strain BEM2, stronger effect = lower value",0.676 (active)
same,normalized growth,"locus YER167W, strain BCK2, stronger effect = lower value",0.653 (active)
same,normalized growth,"locus YFR010W, strain ubp6, stronger effect = lower value",0.974 (inactive)
same,normalized growth,"locus YGL078C, strain dbp3, stronger effect = lower value",0.783 (active)
same,normalized growth,"locus YGL086W, strain mad1, stronger effect = lower value",0.75 (active)
same,normalized growth,"locus YGL167C, strain pmr1, stronger effect = lower value",0.965 (inactive)
same,normalized growth,"locus YGL173C, strain kem1, stronger effect = lower value",0.885 (active)
same,normalized growth,"locus YGL227W, strain vid30, stronger effect = lower value",0.903 (active)
same,normalized growth,"locus YGL240W, strain doc1, stronger effect = lower value",0.855 (active)
same,normalized growth,"locus YGL248W, strain PDE1, stronger effect = lower value",0.844 (active)
same,normalized growth,"locus YGL253W, strain hxk2, stronger effect = lower value",0.786 (active)
same,normalized growth,"locus YGR078C, strain PAC10, stronger effect = lower value",0.659 (active)
same,normalized growth,"locus YGR135W, strain pre9, stronger effect = lower value",0.731 (active)
same,normalized growth,"locus YGR229C, strain SMI1, stronger effect = lower value",0.407 (active)
same,normalized growth,"locus YGR252W, strain gcn5, stronger effect = lower value",0.47 (active)
same,normalized growth,"locus YHR013C, strain ard1, stronger effect = lower value",1.04 (inactive)
same,normalized growth,"locus YHR027C, strain rpn1, stronger effect = lower value",0.977 (inactive)
same,normalized growth,"locus YHR030C, strain SLT2, stronger effect = lower value",0.36 (active) and 0.884 (inactive)
same,normalized growth,"locus YHR079C, strain IRE1 (second series), stronger effect = lower value",0.787 (active)
same,normalized growth,"locus YHR079C, strain IRE1, stronger effect = lower value",0.872 (inactive)
same,normalized growth,"locus YHR094C, strain hxt1, stronger effect = lower value",0.951 (inactive)
same,normalized growth,"locus YHR129C, strain ARP1, stronger effect = lower value",0.753 (active)
same,normalized growth,"locus YHR142W, strain chs7, stronger effect = lower value",0.628 (active)
same,normalized growth,"locus YHR200W, strain rpn10, stronger effect = lower value",0.817 (active)
same,normalized growth,"locus YIL066C, strain RNR3, stronger effect = lower value",0.625 (active)
same,normalized growth,"locus YIL073C, strain SPO22, stronger effect = lower value",0.727 (inactive)
same,normalized growth,"locus YIL125W, strain kgd1, stronger effect = lower value",0.822 (active)
same,normalized growth,"locus YIR030C, strain dcg1, stronger effect = lower value",0.902 (active)
same,normalized growth,"locus YJL092W, strain hpr5, stronger effect = lower value",0.934 (inactive)
same,normalized growth,"locus YJL095W, strain BCK1 (second series), stronger effect = lower value",0.833 (active)
same,normalized growth,"locus YJL095W, strain BCK1, stronger effect = lower value",0.363 (active) and 0.882 (active)
same,normalized growth,"locus YJL115W, strain asf1, stronger effect = lower value",0.987 (inactive)
same,normalized growth,"locus YJL129C, strain trk1, stronger effect = lower value",0.804 (active)
same,normalized growth,"locus YJL134W, strain LCB3, stronger effect = lower value",0.989 (inactive)
same,normalized growth,"locus YJL154C, strain vps35, stronger effect = lower value",0.986 (inactive)
same,normalized growth,"locus YJL164C, strain tpk1, stronger effect = lower value",0.812 (active)
same,normalized growth,"locus YJL166W, strain qcr8, stronger effect = lower value",0.775 (active)
same,normalized growth,"locus YJL168C, strain set2, stronger effect = lower value",0.943 (inactive)
same,normalized growth,"locus YJL187C, strain SWE1 (second series), stronger effect = lower value",0.818 (active)
same,normalized growth,"locus YJL187C, strain SWE1, stronger effect = lower value",0.898 (active)
same,normalized growth,"locus YJR043C, strain POL32, stronger effect = lower value",0.698 (active)
same,normalized growth,"locus YJR066W, strain TOR1, stronger effect = lower value",0.907 (inactive)
